Screens: PubChem BioAssay, Broad Institute
Tgondii IFNg: inhibitors of Toxoplasma gondii growth with IFN-gamma. Toxoplasma gondii growth in IFN-gamma-treated host cells; active compounds read low. activity change, negative = inhibition, % (no concentration beside the values). 3.8% of 69,000 active. AID 1259416; in the data active = activity change below about -70%, passing the limit was not always enough;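 also: host cells are HeLa cells infected with Toxoplasma gondii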
Large screens that a line does not name were inactive; ! = a repeat was not active. The entries come from a sample that favours hits as a whole.

O=c1oc2ccccc2c(O)c1C1c2ncccc2-c2c1c(=O)oc1ccccc21 (stereo unspecified)	none
N#CCN1CCC2(CC1)C(=O)N(c1cncnc1)c1ccccc12	none
C#C[C@]1(O)CC[C@H]2[C@@H]3CCC4=CC(=O)CC[C@]4(C)[C@H]3CC[C@@]21C	none
COc1ccc(NC(=O)c2cc3cccnc3n(Cc3ccc(Cl)cc3)c2=O)cc1	none
Cn1cc(C(=O)C(=O)N[C@H]2CN3CCC2CC3)c2ccccc21	Tgondii IFNg -79.7!
COc1ccc(CNC(=O)c2cc3cccnc3n(Cc3ccc(Cl)cc3)c2=O)cc1	Tgondii IFNg -113.5
Cn1ccnc1CN1CCCC2(CCNC2=O)C1 (stereo unspecified)	none
CCN(CC)Cc1ccc(C(=O)N(C)c2nc3c(s2)C2CCC(C3)N2C)o1 (stereo unspecified)	none
N#CC(C#N)=Cc1ccc(O)c(O)c1	none
Cc1noc(C)c1CN1CC2CNC(C2)C1 (stereo unspecified)	none
Cc1cccc(NC(=O)c2c(O)c3cccnc3n(Cc3ccccc3)c2=O)c1	none
O=C(Nc1cccc(Cl)c1)OC1CN2CCC1CC2 (stereo unspecified)	Tgondii IFNg -78.0
COC(=O)C[C@@](O)(CCC(C)(C)O)C(=O)O[C@@H]1C(OC)=C[C@]23CCCN2CCc2cc4c(cc2[C@@H]13)OCO4	Tgondii IFNg -83.9
c1ccc2c(c1)[nH]c1cnccc12	none
O=C(c1cccc(Cl)c1)C1CCCN(C2CCCCC2)C1 (stereo unspecified)	none
Cc1ccnc(CC(C)N(C)Cc2cc(=O)n3c4c(cccc24)CCC3)c1 (stereo unspecified)	none
O=C(NCc1cccc(Cl)c1)c1c(O)c2cccnc2n(Cc2ccccc2)c1=O	Tgondii IFNg -107.0
CC(C)(C)c1cc(C=C(C#N)C#N)cc(C(C)(C)C)c1O	Tgondii IFNg -79.7
COc1ccc(CN2C3CCC2CC(O)(Cn2ccc4ncccc42)C3)cc1OC (stereo unspecified)	none
c1csc(CN2CCN(CC3CC3)c3ncccc3C2)c1	none
CS(=O)(=O)c1ccc(CN2CCCC(C(=O)c3ccccn3)C2)cc1 (stereo unspecified)	none
COC(=O)C1(CC(=O)N2CCOCC2)C(=O)CC2CCC1N2Cc1ccc(F)cc1 (stereo unspecified)	none
CC(C)c1nccc(C(=O)N2CCN3CCNC(=O)C3C2)n1 (stereo unspecified)	none
NS(=O)(=O)c1ccc(CC(=O)N2CCCCC2CN2CCCCC2)cc1 (stereo unspecified)	none
Cc1ccc2c(c1)Cc1c(C(=O)NN3CCCCC3)nn(-c3ccc(Cl)cc3Cl)c1-2	Tgondii IFNg -74.6!
Cc1cnc(N2CCN3C[C@H](Oc4cncnc4)C[C@@H]3C2)nc1	none
CC(Cc1cnccn1)NCC(=O)Nc1cnccn1 (stereo unspecified)	none
Cc1nocc1C(=O)N1CCC2(CC1)COCCN2CCN(C)C	none
O=C(N[C@H]1CN2CCC1CC2)c1ccc(Cl)cc1	none
c1cncc(CN2CCCC23CCCC3)c1	none
Cc1cc(CN2CCO[C@@H]3[C@H]2CC[C@H]3OCC(C)C)no1	none
CCc1ccc(CN2C[C@H](OC)[C@@H]3COC[C@@H]32)o1	none
COCC(=O)N1C[C@@H]2CCN(Cc3c(C)noc3C)C[C@H]2C1	none
CCOC1C2CCC1N(Cc1cnn(C)c1)C2 (stereo unspecified)	none
CC(C)CNC(=O)c1cc2cccnc2n(Cc2ccccc2)c1=O	Tgondii IFNg -94.5
O=Cc1cn(Cc2ccc(F)cc2)c2ccccc12	none
CN(C(=O)[C@@H](N)Cc1cnc[nH]1)C1Cc2ccccc2C1	none
CN1CCc2cc(O)cc3c2[C@H]1Cc1ccc(O)c(O)c1-3	none
COc1ccc(CN2CCC3(CC2)COCCN3CC2CC2)cn1	none
CC(NC(=O)c1cc2cccnc2n(Cc2ccc(Cl)cc2)c1=O)c1ccccc1 (stereo unspecified)	none
O=C(Nc1cccc(C(F)(F)F)c1)c1cc2cccnc2n(Cc2ccc(F)cc2)c1=O	none
CCO[C@@H]1CC[C@@H]2[C@H]1OCCN2Cc1cc(C)on1	none
CN1CCO[C@H]2CN(c3ncccn3)C[C@@H]21	none
CC(=O)OC1CN2CCC1CC2 (stereo unspecified)	none
O=C(COc1cccnc1)NC1CCN(CC2(c3ccc(Cl)cc3)CCC2)CC1	none
Cc1c2ccncc2c(C)c2c1[nH]c1ccccc12	Tgondii IFNg -80.4
Cc1nccc2c1[nH]c1ccccc12	none
COCCN1C[C@H]2[C@H](OC)CCN(S(=O)(=O)c3cccnc3)[C@H]2C1	none
COCc1cc(OC(=O)N(C)C)nc(-c2cc(Cl)cc(Cl)c2)n1	none
C1CCN(CC2COC3(CNCCOC3)C2)C1 (stereo unspecified)	none
C=CCN1CCN(CC2CCOCC2)Cc2cccnc21	none
COCCN1CCC2(CCCN(Cc3ccccn3)C2)C1=O (stereo unspecified)	none
CC(C)N1CCO[C@H]2CN(C(=O)c3ccccn3)C[C@@H]21	none
CN1C(=O)COc2c(C(=O)NC3CN4CCC3CC4)cc(Cl)cc21 (stereo unspecified)	none
CC(C)N(C)[C@H]1CN(C(=O)Cc2ccccn2)C[C@H]2CCCO[C@H]21	none
CN(C)C(=O)CN1CC2CONC2C1 (stereo unspecified)	none
C#C[C@]1(O)C=C[C@H]2[C@@H]3CCC4=CC(=O)CC[C@@H]4[C@H]3CC[C@@]21CC	Tgondii IFNg -80.9
O=C(Nc1ccc(Cl)cc1)c1cc2cccnc2n(Cc2ccc(F)cc2)c1=O	none
CCOC(=O)CNC(=O)c1cc2cccnc2n(Cc2ccccc2)c1=O	none
Cn1cccc1CN1CC2(CCN(C(=O)c3cccnc3)C2)C1	none
COc1cc2c3cc1Oc1cc(ccc1O)C[C@@H]1c4c(cc(OC)c(O)c4Oc4ccc(cc4)C[C@H]3N(C)CC2)CCN1C	Tgondii IFNg -94.2
O=C(NC(=O)c1c(F)cccc1F)Nc1cc(Cl)c(OC(F)(F)C(F)C(F)(F)F)cc1Cl (stereo unspecified)	Tgondii IFNg -76.3
O=C(NCc1cccc(OC(F)F)c1)c1cn(CC2CCCNC2)nn1 (stereo unspecified)	none
O=C1[C@H]2CN(Cc3ccccn3)C[C@H]2CN1c1ccsc1	none
O=C(Cn1cc(C(F)(F)F)ccc1=O)N1CCC2(CCCNC2)C1 (stereo unspecified)	none
CN1C[C@H](COCc2ccccn2)[C@]2(CCN(C(=O)N(C)C)C2)C1	none
COc1ccc(CNC(=O)c2cc3cccnc3n(Cc3ccc(F)cc3)c2=O)cc1	none
CCO[C@H]1CC[C@@H]2[C@H]1OCCN2Cc1cc(C)on1	Tgondii IFNg -80.8
COCC1CCC2(CCN(c3ncccn3)CC2)N1CC1CC1 (stereo unspecified)	none
O=C(/C=C/c1ccccc1)C1C(=O)NC23CCCCC2C1c1ccccc1O3 (stereo unspecified)	none
Cc1ccc(CN2CCC3O[C@@H](COc4cccnc4)CCC32)o1 (stereo partly specified)	none
O=C(Nc1ccncc1)C(=O)c1cn(Cc2ccc(Cl)cc2)c2ccccc12	Tgondii IFNg -78.2
COc1ccc(/C=C/C(=O)C2C(=O)N(C)C34CCCC3C2c2ccccc2O4)cc1 (stereo unspecified)	none
O=C(Nc1ccccc1)C12CCNCC1C2 (stereo unspecified)	none
Cc1ccc(C)c(NC(=O)c2c(O)c3cccnc3n(Cc3ccccc3)c2=O)c1	none
Oc1ccc2c3c1OC1c4c(c5ccccc5n4Cc4ccccc4)CC4(O)C(C2)N(CC2CC2)CCC314 (stereo unspecified)	none
COc1ccc(OC)c(/C=C/C(=O)C2C(=O)NC34CCCCC3C2c2ccccc2O4)c1 (stereo unspecified)	Tgondii IFNg -73.6
Cc1nnc([C@@H]2CCO[C@H]3CCN(Cc4ccccn4)C[C@H]32)o1	none
